This is an account of results in PubChem BioAssay (Tox21).

Structures are written as SMILES. Results filed as inconclusive are left out. Where a call stands in place of a potency, no number is given. Active and inactive are the calls of the source. Calls come from the whole dose curve; as a rule, active = well fitted inhibition curve with a large enough effect in the repeat runs; inconclusive = weak or mixed curves; inactive = flat fitted curve, though single readings scatter.
Potency is the fitted concentration of half-maximal effect.

This experiment can be described thus: qHTS assay to identify small molecule HDAC inhibitors (AID 1259364). Note: nearly all actives have a fitted effect of over 45% in size. Conditions: HCT-116 HDAC-Glo I/II luminescence, 2 h; series mostly up to 92.4 µM. An excerpt: U.S. Tox21 Program National Center for Advancing Translational Sciences [NCATS] NIH Chemical Genomics Center [NCGC] U.S. Environmental Protection Agency [EPA] National Institutes of Environmental Health Sciences [NIEHS] National Toxicology Program [NTP] U.S. Food and Drug Administration [FDA] Tox21 Assay Overview: Histone deacetylases (HDACs) are a group of epigenetic enzymes that regulate gene expression by histone deacetylation. HDACs are capable of introducing epigenetic modifications and such aberrations contribute to the onset and progression of several human diseases, thus making HDACs a popular therapeutic target. For identifying endogenous class I/II HDAC inhibitors a homogenous, luminogenic HDAC I/II cell based assay was used to measure the relative activity of class I and II HDACs from cells. Wild type HCT-116 cells were used to screen Tox21 libraries for identifying class I/II HDAC inhibitors.
Tox21 Assay Protocol Summary: HCT-116 cells were dispensed at 1,500 per well in 5uL of culture medium into white solid bottom 1536-well plates (Greiner Bio-One, Monroe, NC) using a Multidrop Combi (Thermo Scientific, Waltham, MA) dispenser. The assay plates were incubated at 37 C and 5% CO2 for an overnight, and then 23nL of compounds dissolved in DMSO and positive control were transferred using a Pintool station (Wako, San Diego, CA). The assay plates were incubated at 37C and 5% CO2 for 2hr. After compound treatment, 4uL of HDAC-Glo reagent (Promega Corporation, Madison, WI) was added to each well of the assay plates using Flying Reagent Dispenser (FRD, Aurora Discovery, San Diego, CA) and incubated the assay plates at room temperature for 30min. The luminescence signal was quantified using a ViewLux plate reader (Perkin Elmer, Shelton, CT).
(qHTS replaces the single test concentration by a dilution series.)
`C[C@H](O)C(=O)Nc1c(I)c(C(=O)NC(CO)CO)c(I)c(C(=O)NC(CO)CO)c1I`: the Potency entry was “inactive”. As for `CCCC(=O)O[C@]1(C(=O)CCl)[C@@H](C)C[C@H]2[C@@H]3CCC4=CC(=O)C=C[C@]4(C)[C@@]3(F)C(=O)C[C@@]21C`, the Potency result is “inactive”. `NC(=O)CCCCC1CCSS1` (stereo not given): the Potency result was “inactive”.

As to `CCN1CCN(c2cc3c(cc2F)c(=O)c(C(=O)O)cn3C2CC2)CC1`, the Potency result is “inactive”. With `CCO[Si](CCCN=C=O)(OCC)OCC` the entry was “inactive”; with `NCCN1CCNC1=O`, “inactive”.

Regarding `CCN1CCCC1CNC(=O)c1cc(S(N)(=O)=O)ccc1OC` (stereo not given), the Potency result was “inactive”. Take `CC(O)CN(CCCN(C)C)CCCN(C)C` (stereo not given): the Potency entry was “inactive”.

Consider `Nc1nc(F)nc2c1ncn2[C@@H]1O[C@H](CO)[C@@H](O)[C@@H]1O`, for which the Potency entry is “inactive”. As for `NC(=O)c1ncn([C@@H]2O[C@H](CO)[C@@H](O)[C@H]2O)c1O`, the entry is “inactive”; as for `CCCCCCOC(=O)CC(CC(=O)OCCCCCC)(OC(=O)CCC)C(=O)OCCCCCC`, “inactive”; as for `CN1[C@@H]2CC[C@H]1CC(NC(=O)n1c(=O)[nH]c3ccccc31)C2` (stereo not given in full), “inactive”. Regarding `C1C2OC2C2C1C1CC2C2OC12` (stereo not given), the Potency result is “inactive”. With `CC/C=C\CCCCO` the entry was “inactive”; with `CCCCCOC(=O)Nc1nc(=O)n([C@@H]2O[C@H](C)[C@@H](O)[C@H]2O)cc1F`, “inactive”.

As to `COC(=O)c1ccc(C(=O)OC)c(C(=O)OC)c1`, the Potency result is “inactive”.

For `CSc1nc(NC2CC2)nc(NC(C)(C)C)n1`, the Potency result was “inactive”.

`C=CC(=O)N1CCOCC1`: the Potency entry was “inactive”. In the case of `CCCCCCCCCCCCI`, the Potency entry is “inactive”. `COc1cc(CCC(C)=O)ccc1O`: the Potency result is “inactive”. With `Fc1ccccc1-c1ccccc1` the entry was “inactive”. Turning to `NC(CS)C(=O)O` (stereo not given), the Potency result is “inactive”. As for `CC/C=C\C#N`, the entry is “inactive”; as for `COC(C(=O)O)c1ccccc1` (stereo not given), “inactive”; as for `CC(C)CCCC(C)NCCC(C)C` (stereo not given), “inactive”.

On to `CC(C)(C)C(=O)/C=C/c1ccc(Cl)cc1`, for which the Potency entry was “inactive”. As for `OC[C@H]1O[C@@H]2O[C@H]3[C@H](O)[C@@H](O)[C@@H](O[C@H]4[C@H](O)[C@@H](O)[C@@H](O[C@H]5[C@H](O)[C@@H](O)[C@@H](O[C@H]6[C@H](O)[C@@H](O)[C@@H](O[C@H]7[C@H](O)[C@@H](O)[C@@H](O[C@H]8[C@H](O)[C@@H](O)[C@@H](O[C@H]9[C@H](O)[C@@H](O)[C@@H](O[C@H]1[C@H](O)[C@H]2O)O[C@@H]9CO)O[C@@H]8CO)O[C@@H]7CO)O[C@@H]6CO)O[C@@H]5CO)O[C@@H]4CO)O[C@@H]3CO`, the entry is “inactive”; as for `COCCOC(=O)CC#N`, “inactive”. With `O=C(O)/C=C/c1ccc(/C=C/C(=O)O)cc1` the figure was 1340 nM (active). With `C/C=C1\C(=O)C[C@H]2[C@@H]3CCC4=CC(=O)CC[C@]4(C)[C@H]3CC[C@]12C` the entry was “inactive”. In the case of `CC1(C)OC(=O)Nc2ccc(Br)cc21`, the Potency result is “inactive”. For the compound `O=C(O)c1ccccc1S`, the Potency result is “inactive”. As for `CCCCCCCCCCCCCCCCCCOCC(O)CO` (stereo not given), the Potency entry was “inactive”. As for `OCC(CO)(CO)COCC(CO)(CO)CO`, the entry is “inactive”; as for `C=C(C)C1CC=C(C)C(O)C1` (stereo not given), “inactive”; as for `C=CCn1c(=O)n([C@@H]2O[C@H](CO)[C@@H](O)[C@H]2O)c2nc(N)[nH]c(=O)c21`, “inactive”. As for `CCCCCCC(=O)OCC`, the Potency result is “inactive”. Consider `N[C@@H](CS)C(=O)O`, for which the Potency result is “inactive”. With `O=C(O)C1CCC1` the entry was “inactive”; with `C#CC(C)(O)CC(C)C` (stereo not given), “inactive”.
